Results reported in PubChem BioAssay (EPA / NIEHS).
Calls of active or inactive are those of the source. The calls were made as follows: active = hit-call score of the fitted dose curve at least 0.9, where 1 is the maximum; inactive = score below 0.9.

Assays:
Details in all cases: mRNA level, 48 h; actives raise or lower the signal
[1] = read-out: Cytochrome P450 (CYP24A1), CYP24A1 (gene 1591); assay: LTEA_HepaRG_CYP24A1: Life Technologies and Expression Analysis (LTEA) Assay for Cytochrome P450 (CYP24A1) using HepaRG (AID 2283478)
Procedure, shortened: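 qRT-PCR read-out: CYP24A1 transcript levels normalized to three housekeeping genes, bidirectional curve fits against 0.5% DMSO baseline. Human HepaRG cells treated 48 h with chemicals at eight concentrations from 100 uM in half-log steps.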

[2] = read-out: Cytochrome P450 (CYP1A2), CYP1A2 (gene 1544); assay: LTEA_HepaRG_CYP1A2: Life Technologies and Expression Analysis (LTEA) Assay for Cytochrome P450 (CYP1A2) using HepaRG (AID 2283479)
Procedure, shortened: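 HepaRG, 48 h exposure, top 100 uM, half-log 8-pt, 0.5% DMSO vehicle, duplicates. Readout: TaqMan qRT-PCR of CYP1A2 mRNA, housekeeping-normalized (ACTB/GAPDH/POLR2A). Gain/loss fit relative to DMSO baseline.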

[3] = read-out: cysteine-aspartic acid protease (CASP8), CASP8 (gene 841); assay: LTEA_HepaRG_CASP8: Life Technologies and Expression Analysis (LTEA) Assay for cysteine-aspartic acid protease (CASP8) using HepaRG (AID 2283480)
Procedure, shortened: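 qRT-PCR readout of CASP8 mRNA, normalized to three housekeeping genes, after 48 h chemical exposure of HepaRG cells; 8-point half-log series, top 100 uM, 0.5% DMSO vehicle. Bidirectional curve fitting against DMSO baseline.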

[4] = read-out: Cytochrome P450 (CYP2B6), CYP2B6 (gene 1555); assay: LTEA_HepaRG_CYP2B6: Life Technologies and Expression Analysis (LTEA) Assay for Cytochrome P450 (CYP2B6) using HepaRG (AID 2283481)
Procedure, shortened: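 Read-out is CYP2B6 mRNA by TaqMan qRT-PCR, normalized to three housekeeping genes and fitted bidirectionally against 0.5% DMSO baseline. Human HepaRG cells received test chemicals for 48 h, top concentration 100 uM, half-log dilutions.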

CYP2C9 (gene 1559) = assay: LTEA_HepaRG_CYP2C9: Life Technologies and Expression Analysis (LTEA) Assay for CYP2C9 using HepaRG (AID 2283484)
Procedure, shortened: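 HepaRG, 48 h dosing, 8-pt half-log series, top 100 uM, 0.5% DMSO vehicle. Read-out: CYP2C9 transcript by TaqMan qRT-PCR, housekeeping-normalized (ACTB/GAPDH/POLR2A). Gain or loss fitted vs DMSO baseline.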

CYP2E1 (gene 1571) = assay: LTEA_HepaRG_CYP2E1: Life Technologies and Expression Analysis (LTEA) Assay for CYP2E1 using HepaRG (AID 2283485)
Procedure, shortened: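 CYP2E1 transcript was measured by TaqMan qRT-PCR in human HepaRG cultures after 48 h chemical exposure (top 100 uM, half-log steps, 0.5% DMSO vehicle). Housekeeping-gene normalization; gain or loss fitted relative to DMSO baseline.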

CYP4A11 (gene 1579) = assay: LTEA_HepaRG_CYP4A11: Life Technologies and Expression Analysis (LTEA) Assay for CYP4A11 using HepaRG (AID 2283486)
Procedure, shortened: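 CYP4A11 transcript levels were quantified by TaqMan qRT-PCR after HepaRG human liver cells were treated for 48 hours with test chemicals (top 100 uM, half-log dilutions, 0.5% DMSO). Gain or loss of signal was fitted relative to DMSO.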

[5] = read-out: Cytochrome P450 3A4 (Homo sapiens) (UniProt P08684); assay: LTEA_HepaRG_CYP3A4: Life Technologies and Expression Analysis (LTEA) Assay for CYP3A4 using HepaRG (AID 2283487)
Procedure, shortened: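 HepaRG, 48 h exposure, 8-pt CRC from 100 uM (half-log), 0.5% DMSO, duplicates; serum-free induction medium. Readout: CYP3A4 mRNA, qRT-PCR, ACTB/GAPDH/POLR2A normalization. Bidirectional fit vs DMSO.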

[6] = read-out: DNA damage-inducible transcript 3 (DDIT3), DDIT3 (gene 1649); assay: LTEA_HepaRG_DDIT3: Life Technologies and Expression Analysis (LTEA) Assay for DNA damage-inducible transcript 3 (DDIT3) using HepaRG (AID 2283488)
Procedure, shortened: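 qRT-PCR readout (Fluidigm TaqMan), housekeeping-normalized to ACTB, GAPDH, POLR2A. HepaRG cells, 48 h exposure, 8-point half-log series from 100 uM in 0.5% DMSO, duplicates. Gain or loss of signal fitted against DMSO baseline.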

[7] = read-out: Pro-epidermal growth factor (Homo sapiens) (UniProt P01133); assay: LTEA_HepaRG_EGF: Life Technologies and Expression Analysis (LTEA) Assay for Epidermal growth factor (EGF) using HepaRG (AID 2283489)
Procedure, shortened: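 qRT-PCR readout of EGF transcript after 48 h chemical exposure of HepaRG cells; eight concentrations from 100 uM down in half-log steps, duplicate wells, 0.5% DMSO vehicle. Bidirectional curve fitting against DMSO baseline.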

[8] = read-out: Early growth response protein 1 (EGR1) transcription factor, EGR1 (gene 1958); assay: LTEA_HepaRG_EGR1: Life Technologies and Expression Analysis (LTEA) Assay for Early growth response protein 1 (EGR1) transcription factor using HepaRG (AID 2283490)
Procedure, shortened: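 HepaRG, 48 h exposure, 8-pt half-log series from 100 uM, 0.5% DMSO vehicle; EGR1 transcript by TaqMan qRT-PCR (Fluidigm array), housekeeping-normalized; bidirectional fit relative to DMSO baseline.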

[9] = read-out: Ezrin (EZR), EZR (gene 7430); assay: LTEA_HepaRG_EZR: Life Technologies and Expression Analysis (LTEA) Assay for Ezrin (EZR) using HepaRG (AID 2283491)
Procedure, shortened: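 Read-out is EZR transcript level by qRT-PCR, normalized to three housekeeping genes and fitted bidirectionally against the DMSO control. Human HepaRG cells received test chemicals for 48 h at eight half-log concentrations up to 100 uM in 0.5% DMSO.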

[10] = read-out: Cytochrome P450 3A7 (Homo sapiens) (UniProt P24462); assay: LTEA_HepaRG_CYP3A7: Life Technologies and Expression Analysis (LTEA) Assay for CYP3A7 using HepaRG (AID 2283492)
Procedure, shortened: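 CYP3A7 transcript levels were read by TaqMan qRT-PCR on Fluidigm arrays after 48 h chemical exposure of human HepaRG cells, with housekeeping-gene normalisation. Eight half-log concentrations up to 100 uM in 0.5% DMSO were tested in duplicate.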

CYP3A5 (gene 1577) = assay: LTEA_HepaRG_CYP3A5: Life Technologies and Expression Analysis (LTEA) Assay for CYP3A5 using HepaRG (AID 2283493)
Procedure, shortened: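 qRT-PCR read-out: CYP3A5 transcript in HepaRG lysates, housekeeping-normalized (ACTB/GAPDH/POLR2A), fitted bidirectionally against 0.5% DMSO baseline. Exposure 48 h, eight half-log concentrations up to 100 uM, duplicates.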

[11] = read-out: Fatty Acid-Binding Protein 1 (FABP1), FABP1 (gene 2168); assay: LTEA_HepaRG_FABP1: Life Technologies and Expression Analysis (LTEA) Assay for Fatty Acid-Binding Protein 1 (FABP1) using HepaRG (AID 2283494)
Procedure, shortened: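 qRT-PCR readout of FABP1 transcript (normalized to three housekeeping genes) after 48 h chemical exposure of HepaRG cells; eight concentrations, half-log steps, max 100 uM, 0.5% DMSO vehicle; gain or loss fitted relative to DMSO baseline.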

[12] = read-out: Cytochrome P450 4A22 (Homo sapiens) (UniProt Q5TCH4); assay: LTEA_HepaRG_CYP4A22: Life Technologies and Expression Analysis (LTEA) Assay for Cytochrome P450 4A22 (CYP4A22) using HepaRG (AID 2283495)
Procedure, shortened: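 HepaRG, 48 h post-plating -> serum-free induction medium; dosed 48 h, duplicate, 8 conc. (100 uM top, half-log), 0.5% DMSO. Readout: CYP4A22 mRNA by qRT-PCR, ACTB/GAPDH/POLR2A normalization; gain/loss fit relative to DMSO.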

[13] = read-out: Cytochrome P450 7A1 (Homo sapiens) (UniProt P22680); assay: LTEA_HepaRG_CYP7A1: Life Technologies and Expression Analysis (LTEA) Assay for Cytochrome P450 7A1 (CYP7A1) using HepaRG (AID 2283496)
Procedure, shortened: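 Using 0.5% DMSO as vehicle and baseline, chemicals were tested in duplicate over an 8-point range from 100 uM on HepaRG cells for 48 h; qRT-PCR signals were normalised to ACTB, GAPDH and POLR2A.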

[14] = read-out: Glutathione S-Transferase (GSTA2), GSTA2 (gene 2939); assay: LTEA_HepaRG_GSTA2: Life Technologies and Expression Analysis (LTEA) Assay for Glutathione S-Transferase (GSTA2) using HepaRG (AID 2283497)
Procedure, shortened: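 qRT-PCR readout of GSTA2 transcript, normalized to three housekeeping genes, fitted bidirectionally against 0.5% DMSO baseline. Differentiated HepaRG cells received compound for 48 h at 8 concentrations (top 100 uM, half-log steps).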

[15] = read-out: Cytochrome P450 2C19 (Homo sapiens) (UniProt P33261); assay: LTEA_HepaRG_CYP2C19: Life Technologies and Expression Analysis (LTEA) Assay for CYP2C19 using HepaRG (AID 2283482)
Procedure, shortened: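 HepaRG, 48 h chemical exposure, 8-pt half-log series from 100 uM in 0.5% DMSO, duplicates. Readout: CYP2C19 mRNA by TaqMan qRT-PCR, housekeeping-normalized. Bidirectional fit vs DMSO baseline; phenobarbital 1mM as induction control.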

CYP2C8 (gene 1558) = assay: LTEA_HepaRG_CYP2C8: Life Technologies and Expression Analysis (LTEA) Assay for CYP2C8 using HepaRG (AID 2283483)
Procedure, shortened: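 HepaRG (human liver line), 48 h chemical exposure, 8-pt half-log series from 100 uM, 0.5% DMSO vehicle. Readout: CYP2C8 transcript by qRT-PCR, housekeeping-normalized. Bidirectional fit vs DMSO baseline.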

Measured: AC50

Cytochrome P450 3A7 (Homo sapiens), sequence (P24462 whole entry, looked up): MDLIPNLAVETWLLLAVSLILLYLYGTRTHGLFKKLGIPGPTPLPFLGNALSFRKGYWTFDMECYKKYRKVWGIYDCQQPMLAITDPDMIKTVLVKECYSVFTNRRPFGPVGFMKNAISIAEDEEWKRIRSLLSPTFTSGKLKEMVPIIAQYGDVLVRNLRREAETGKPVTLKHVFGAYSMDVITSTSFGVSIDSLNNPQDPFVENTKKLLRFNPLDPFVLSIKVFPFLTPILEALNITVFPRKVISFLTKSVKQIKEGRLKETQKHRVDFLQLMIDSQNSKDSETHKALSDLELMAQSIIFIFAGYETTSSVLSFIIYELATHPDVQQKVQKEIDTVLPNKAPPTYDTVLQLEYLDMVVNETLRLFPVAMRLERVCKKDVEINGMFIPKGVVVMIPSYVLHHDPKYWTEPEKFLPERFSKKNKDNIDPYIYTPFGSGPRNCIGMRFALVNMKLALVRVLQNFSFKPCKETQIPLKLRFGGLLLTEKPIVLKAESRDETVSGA
Cytochrome P450 2C19 (Homo sapiens), sequence (P33261 whole entry, looked up): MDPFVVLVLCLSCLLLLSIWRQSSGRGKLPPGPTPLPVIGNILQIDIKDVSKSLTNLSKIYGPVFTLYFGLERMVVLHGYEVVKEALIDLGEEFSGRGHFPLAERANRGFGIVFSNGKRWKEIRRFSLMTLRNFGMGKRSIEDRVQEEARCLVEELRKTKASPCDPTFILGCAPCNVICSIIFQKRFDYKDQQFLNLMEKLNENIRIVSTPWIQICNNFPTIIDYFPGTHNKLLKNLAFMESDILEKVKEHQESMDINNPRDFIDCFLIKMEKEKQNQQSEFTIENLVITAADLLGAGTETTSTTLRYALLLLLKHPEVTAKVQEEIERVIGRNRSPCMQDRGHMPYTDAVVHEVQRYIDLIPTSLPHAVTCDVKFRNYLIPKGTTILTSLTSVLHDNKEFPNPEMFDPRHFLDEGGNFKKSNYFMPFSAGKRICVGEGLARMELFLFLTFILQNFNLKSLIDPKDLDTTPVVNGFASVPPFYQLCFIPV
Cytochrome P450 3A4 (Homo sapiens), sequence (P08684 whole entry, looked up): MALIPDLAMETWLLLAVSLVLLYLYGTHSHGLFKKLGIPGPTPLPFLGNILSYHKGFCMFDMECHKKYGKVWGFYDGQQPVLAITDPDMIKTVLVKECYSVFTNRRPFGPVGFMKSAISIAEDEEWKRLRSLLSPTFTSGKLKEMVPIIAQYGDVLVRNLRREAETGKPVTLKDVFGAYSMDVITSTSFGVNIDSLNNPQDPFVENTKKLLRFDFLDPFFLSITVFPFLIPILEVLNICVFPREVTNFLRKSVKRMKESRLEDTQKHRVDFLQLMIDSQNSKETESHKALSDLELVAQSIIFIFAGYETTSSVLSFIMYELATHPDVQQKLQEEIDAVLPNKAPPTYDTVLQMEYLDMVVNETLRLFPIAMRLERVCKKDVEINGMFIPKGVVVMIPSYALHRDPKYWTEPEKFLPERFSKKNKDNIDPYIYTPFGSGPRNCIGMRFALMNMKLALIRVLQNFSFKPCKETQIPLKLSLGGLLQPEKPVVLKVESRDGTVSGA

Cc1cccc(C)c1O
not listed: [14] | [15] | CYP2C8 (gene 1558)
inactive: all other assays above

COc1cc(S(=O)(=O)O)c(C)cc1N=Nc1c(O)ccc2cc(S(=O)(=O)O)ccc12
not listed: [15] | CYP2C8 (gene 1558)
inactive: all other assays above

CC(CO)OC(C)CO (stereo not given) (tested in a mixture with another compound)
not listed: [4] | CYP2C9 (gene 1559)
inactive: all other assays above

CCCCCCCC=O
active: [2] 50 µM | [6] 9.92 µM
not listed: [4] | [14]
inactive: all other assays above

Nc1ccc2c(c1)C(=O)c1ccccc1C2=O
active: [2] 4.96 µM | CYP2C8 (gene 1558) 3.97 µM | CYP2E1 (gene 1571) 14.3 µM | CYP4A11 (gene 1579) 29 µM | [6] 20.9 µM | [7] 6.13 µM | [8] 10.4 µM | CYP3A5 (gene 1577) 1.6 µM | [11] 13.6 µM | [12] 31 µM | [13] 8.9 µM | [14] 10.2 µM
inactive: [1] | [3] | [15] | [5] | [9] | [10]

Cc1cc(=O)[nH]c(=S)[nH]1
active: [2] 50 µM
not listed: CYP2C9 (gene 1559) | [15]
inactive: all other assays above

CC=Cc1ccc(O)c(OC)c1
not listed: CYP2C9 (gene 1559) | [15]
inactive: all other assays above
